Rows were chosen to be rich in hits. Some 3.5% of all compounds tested hit in one or more screens of this group.
TEAD-YAP block: TEAD-YAP interaction inhibition | HEK-TIYL cells, TEAD-Gal4/YAP UAS-luciferase luminescence | inhibition, % at 9.12 µM | actives 1.4% (n = 640,000); in the data active means inhibition above about 32%
MITF inh: blocks human microphthalmia-associated transcription factor; O75030; inhibition, % at 2.6 µM; AlphaScreen MITF homodimerization, bead proximity signal; AID 1259374; actives 0.91% (n = 650,000); in the data active means inhibition above about 50%
GPR151 ag: human GPR151 activation; AID 1508602; PathHunter beta-arrestin GPR151 cells, luminescence; actives 1% (n = 650,000); activation, % at 11.2 µM; in the data active means activation above about 4.9%
FBW7 activator: activators of human E3 ligase FBW7; Q969H0; AlphaScreen FBW7–phospho-cyclin E peptide binding, activator screen; normalized activity (activation), % at 26.1 µM; actives 0.13% (n = 650,000); AID 1259310; in the data active means normalized activity above about 1.9%;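 further: purified mutant Fbw7 with reduced substrate affinity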
Target sequence (Q969H0 whole entry, looked up): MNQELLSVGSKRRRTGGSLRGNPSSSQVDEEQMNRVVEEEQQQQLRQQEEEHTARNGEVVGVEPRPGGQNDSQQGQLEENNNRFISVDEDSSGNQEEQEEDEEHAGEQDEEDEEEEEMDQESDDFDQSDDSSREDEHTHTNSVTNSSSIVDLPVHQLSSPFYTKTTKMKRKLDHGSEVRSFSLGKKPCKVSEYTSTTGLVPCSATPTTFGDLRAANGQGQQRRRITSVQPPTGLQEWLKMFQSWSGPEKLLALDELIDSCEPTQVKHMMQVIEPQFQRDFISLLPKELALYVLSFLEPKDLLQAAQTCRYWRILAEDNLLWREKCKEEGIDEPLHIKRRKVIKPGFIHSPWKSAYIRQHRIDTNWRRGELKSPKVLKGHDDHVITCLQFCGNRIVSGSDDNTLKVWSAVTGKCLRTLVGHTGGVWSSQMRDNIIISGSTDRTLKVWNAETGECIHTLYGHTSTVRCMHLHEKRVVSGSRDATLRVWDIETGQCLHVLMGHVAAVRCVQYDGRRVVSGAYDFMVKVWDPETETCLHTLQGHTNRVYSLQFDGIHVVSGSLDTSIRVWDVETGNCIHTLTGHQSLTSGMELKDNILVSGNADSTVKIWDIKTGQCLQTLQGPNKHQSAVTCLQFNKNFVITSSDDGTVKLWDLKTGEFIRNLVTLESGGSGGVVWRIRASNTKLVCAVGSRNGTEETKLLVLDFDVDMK
Each line names hits and unclear results; the compound was inactive in the other large screens.

COc1cccc2c1OC1(CCN(C(=O)Cc3ccc(F)cc3)CC1)OC2	none
CCOc1cc(-c2nnc(SCC(=O)NCc3ccccc3)nc2-c2ccc(OC)c(OCC)c2)ccc1OC	TEAD-YAP block 52
COC(=O)c1ccc(CNc2ccccc2SC)cc1	none
NC1CCN(c2ccnc(NC(=O)Cc3ccc4c(c3)OCO4)c2)CC1	none
Cc1ccc2c(c1)CN(CCNC(=O)CCc1ccco1)CC(C)O2 (centres undefined)	none
CCOC(=O)N1CCN(C(=O)CSc2nnc(-c3c[nH]c4ccccc34)n2CC)CC1	TEAD-YAP block 36
NCCOc1ccc(C(=O)Nc2ccc3[nH]ncc3c2)cn1	TEAD-YAP block 54
COc1cc2c3c(n(C)c2cc1Br)CNNC3=O	none
O=C1N=C(N2CCOCC2)S/C1=C\c1ccc(O)cc1	TEAD-YAP block 39
CCOC(=O)C1=C(C)NC2=C(C(=O)c3ccccc32)C1c1cc(OC)c(OC)c(OC)c1 (centres undefined)	TEAD-YAP block 53
CC(CC(=O)O)CC(=O)N1CCC2(CC1)OCc1cc(-c3ccc(F)cc3)ccc1O2 (centres undefined)	none
Nc1ncnc(N2CCCCCC2)c1[N+](=O)[O-]	TEAD-YAP block 49.3
C=CC1=C(C)C2=CC3=NC(=C(CC(=O)[O-])C4=NC(=C(C)C4=C([O-])[O-])C=c4[n-]c(c(C)c4CC)=CC1=N2)C(CCC(=O)[O-])C3C.C=CC1=C(C)C2=CC3=NC(=C(CC(=O)[O-])C4=NC(=C(C)C4=C([O-])[O-])C=c4[n-]c(c(C)c4CC)=CC1=N2)C(CCC(=O)[O-])C3C.[Cu+2].[Na+].[Na+].[Na+] (centres undefined)	MITF inh 60.3
Cc1sc2ncnc(N/N=C/c3ccccn3)c2c1C	TEAD-YAP block 92
CCN(CC)C(=O)C1CCCN(c2nc(NCCN(C(C)C)C(C)C)c3ncn(-c4ccccc4)c3n2)C1 (centres undefined)	TEAD-YAP block 41
Cc1ccc(S(=O)(=O)Cc2ccc(C(=O)N3CCN(c4ccccc4)CC3)o2)cc1	TEAD-YAP block 40.4
CN(C)c1ccc(-c2cnc3ccc(NCc4ccc5c(c4)OCO5)nn23)cc1	TEAD-YAP block 55
Nc1nc(SCc2nc3scc(-c4ccc(Cl)cc4)c3c(=O)[nH]2)n[nH]1	none
Cc1ccnc(NC(c2ccsc2)c2ccc3cccnc3c2O)c1 (centres undefined)	TEAD-YAP block 88.5, MITF inh 62.1
O=[N+]([O-])c1ccc(CSc2nc(-c3ccccc3)nc3c2CCCC3)cc1	none
Cc1ccoc1C(=O)Nc1ccc2ccccc2c1	TEAD-YAP block 41
O=C(O)c1cc(N2C(=O)C3CC=CCC3C2=O)ccc1N1CCOCC1 (centres undefined)	FBW7 activator 2.0
O=C(Cn1cncn1)N/N=C/c1ccc(Br)cc1	none
CCCn1c(SCC(=O)NC(C)CC)nnc1-c1ccncc1 (centres undefined)	none
COc1cc(C(=O)/C=C/Nc2cccc(F)c2)cc(OC)c1OC	none
CC(C)(C)c1ccc(C(=O)NCCOc2ccccc2F)cc1	TEAD-YAP block 59
COc1ccc(S(=O)(=O)Nc2cc(OC)c(Cl)cc2OC)cc1	TEAD-YAP block 64.2
NS(=O)(=O)c1ccc(NC(=S)Nc2ccc(F)cc2)cc1	none
CC1(C)[C@@H](O)CC[C@]2(C)[C@H]3C(=O)C=C4[C@@H]5C[C@@](C)(C(=O)O)CC[C@]5(C)CC[C@@]4(C)[C@]3(C)CC[C@@H]12	none
Brc1ccc(-c2c[n+]3c(n2Cc2ccccc2)SCCC3)cc1	none
CCc1nc2sc3c(c2c2nnnn12)CC(C)(C)OC3	none
Cc1cc(C)cc(OCC(=O)Nc2ccc(F)c([N+](=O)[O-])c2)c1	TEAD-YAP block 37
NS(=O)(=O)c1ccc(CNC2CC(=O)N(c3cccc(Cl)c3)C2=O)cc1 (centres undefined)	none
CCN(CC)C(=O)C1CCCN(c2nc(Nc3ccc(Oc4ccccc4)cc3)c3ncn(C4CCCCC4)c3n2)C1 (centres undefined)	FBW7 activator 5.4
Cc1ccc(-n2ncc3c(N4CCOCC4)ncnc32)cc1Cl	TEAD-YAP block 92.4
COc1ccc(CNc2ccc3ncc(-c4ccncc4)n3n2)cc1	TEAD-YAP block 66
N#CC1=C(N)Oc2ccc3ccccc3c2C1c1ccccc1F (centres undefined)	TEAD-YAP block 52
O=c1c2ccccc2cnn1-c1nc2ccccc2[nH]1	TEAD-YAP block 94
CCC(C)NC(=O)CN(c1cccc(C(F)(F)F)c1)S(C)(=O)=O (centres undefined)	none
CC(C)(C)c1ccc(C(=O)Nc2nnc(SCC(=O)O)s2)cc1	TEAD-YAP block 71
O=C(CNC(=O)C1CCCCC1)OCc1cc(=O)oc2cc3c(cc12)CCC3	none
OCC1CCCN1c1nc(NCCN2CCOCC2)c2ncn(-c3ccsc3)c2n1 (centres undefined)	TEAD-YAP block 61
CC(C)CC1c2[nH]c3ccccc3c2CCN1C(=O)c1csnn1 (centres undefined)	TEAD-YAP block 40
CCN(CC)S(=O)(=O)c1ccc(N/N=C/c2ccc(O)cc2O)nc1	TEAD-YAP block 59
O=C(COc1ccc(Oc2ccccc2)cc1)NCc1cn2ccccc2n1	TEAD-YAP block 55
CCOc1ccc(/C=C2/C(=O)ON=C2C)cc1Br	MITF inh 55
COc1ccccc1C1CC(=O)Nc2cc(C)c(C)cc21 (centres undefined)	TEAD-YAP block 56.9
O=C1NC(=S)S/C1=C/c1ccc([N+](=O)[O-])o1	MITF inh 74
CC1=CCC2C(=O)N(Cc3ccccc3)C(=O)C2C1 (centres undefined)	none
CC(=O)OCC1OC(OC(C)(C)C)C(OC(C)=O)C(OC(C)=O)C1OC(C)=O (centres undefined)	none
Cc1cc(NCc2ccccc2)nc(Nc2ccc(N3CCOCC3)cc2)n1	TEAD-YAP block 49.4
CCn1c(/C=C/c2ccc(OC)cc2)nc2ccccc21	TEAD-YAP block 72.0
c1ccc2c(c1)CC/C2=N/Nc1ccc2ccccc2n1	TEAD-YAP block 74
CC1(C(=O)O)CCC(C(=O)Nc2ccc(Nc3ccccc3)cc2)C1(C)C (centres undefined)	none
Cc1ccc2onc(CNC(=O)NCCCN3CCOCC3)c2c1	none
O=C(Nc1ccc(S(=O)(=O)NCc2cccnc2)cc1)c1ccccc1Cl	none
Cc1csc(SCc2cc(=O)c(OC(=O)c3ccc4ccccc4c3)co2)n1	none
N=c1sc2c(n1CC(=O)c1ccccc1)CCCC2	TEAD-YAP block 91
O=C(Nn1c(C2CC2)nc2cc(Cl)ccc2c1=O)c1ccccc1	TEAD-YAP block 53
Nc1ccc(-c2nc3cc(N)ccc3s2)cc1	TEAD-YAP block 47.5
COc1cccc(CN2CCN(Cc3ccccc3Br)CC2)c1OC	none
O=C(c1cscn1)N1C2CCC1CC(c1ccc(F)cc1)C2 (centres undefined)	none
O=[N+]([O-])c1ccc(Oc2ccc(S(=O)(=O)Nc3ccccc3)cc2)cc1	none
CCN(CC)C(=O)C1CCCN(c2nc3ncnc(Nc4ccc(N5CCOCC5)cc4)c3[nH]2)C1 (centres undefined)	TEAD-YAP block 43.8
COc1ccc(N2C(=O)c3ccccc3NC2c2ccc(-c3ccc([N+](=O)[O-])cc3)o2)cc1 (centres undefined)	TEAD-YAP block 41.4
CC(C)CNc1cc(N2CCOCC2)c2noc3c2c1C(=O)c1ccccc1-3	MITF inh 51.5
CCN(CC)S(=O)(=O)c1cc(C(=O)Nc2ccc(Br)cc2)ccc1OC	TEAD-YAP block 46.6
O=C(Nc1ccc(N2CCOCC2)cc1)c1csc(Br)n1	TEAD-YAP block 52
COc1ccc(C2CC(=O)C3=C(C2)NC(C)=C(C(=O)OC2CCCC2)C3c2ccccc2F)cc1OC (centres undefined)	TEAD-YAP block 48
CCCNC(=O)c1ccc2nc(Nc3ccccn3)sc2c1	none
CCN(CC)c1ccc(/C=C/C23NC(=O)CCN2c2ccc(C)cc2C3(C)C)cc1 (centres undefined)	TEAD-YAP block 52
O=C(CN1CCOCC1)N/N=C/c1cn(Cc2ccccc2Cl)c2ccccc12	none
O=C(Nc1ccc(S(=O)(=O)NCc2cccnc2)cc1)c1ccco1	FBW7 activator 2.1

Bioassay records (PubChem)
